The record followed here is PubChem BioAssay (NCATS).

Test [1] in a line: qHTS Assay for Lipid Storage Modulators (AID 1519; calls by dose curve; as to activity change, negative = inhibition: % is scaled to controls: 0 for no effect and ±100 for the full control effect). Conditions: Drosophila S3 cells, BODIPY lipid droplet/cell ratio, laser cytometry, cells loaded with oleic acid. The essentials: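 Cells seeded at 5,000 per well were treated with compounds over a concentration series and loaded with oleic acid (400 uM, as added). Lipid droplet fluorescence (488 nm excitation, 500-530 nm channel) was read by laser-scanning cytometry and normalized to 20 uM Triacsin C.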

Test [2] has as its target Ubiquitin carboxyl-terminal hydrolase 1 (Homo sapiens) (UniProt O94782). Description: Inhibitors of USP1/UAF1: Pilot qHTS (AID 504865).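 Also: rhodamine fluorescence freed from ubiquitin-rhodamine substrate followed over time; top concentration of the series differs between compounds; % is scaled to controls: 0 for no effect and ±100 for the full control effect; nearly all actives have a fitted effect of over 35% in size.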 The conditions noted are these: purified USP1/UAF1, Ub-rhodamine cleavage fluorescence; series mostly up to 114 µM. The method in brief: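 USP1/UAF1 complex (1nM) preincubated with compound 15 min at room temperature, then Ub-Rho substrate (150nM final) added. Fluorescence read kinetically at 480/540 nm, 6 reads every 60 seconds. Buffer: 50mM HEPES pH 7.8, 0.5mM EDTA, 0.1 mg/ml BSA, 1mM TCEP, 0.01% Tween-20.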
(In general: In qHTS, concentration-response curves come from the screen itself.)

Test [3] is described as follows: qHTS profiling for inhibitors of Plasmodium falciparum proliferation (AID 504749).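 Also: 0% = DMSO vehicle and full inhibition = artemisinin control; nearly all actives have a fitted effect of over 60% in size.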 Conditions: P. falciparum in erythrocytes, SYBR Green DNA, 72 h, at 12.8 µM (top of the series). The method in brief: (§1)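 SYBR Green fluorescence (ex 485 nm, em 535 nm) reports parasite DNA after 72 h compound exposure of infected red cells at 0.3% parasitemia, 2.5% hematocrit; signal normalized to 0.29 uM artemisinin and vehicle wells.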

The subject of another test is C2A. Described as above. Conditions: P. falciparum in erythrocytes, SYBR Green DNA, 72 h; series mostly up to 12.8 µM. The method in brief:
as §1

For another test, the system named is CP185. The test is described as above. The conditions noted are these: P. falciparum in erythrocytes, SYBR Green DNA, 72 h; series mostly up to 12.8 µM. The method in brief:
as §1

For another test, the system named is CP211. The test is described as above. Conditions: P. falciparum in erythrocytes, SYBR Green DNA, 72 h; series mostly up to 12.8 µM. The method in brief:
as §1

A further test deals with CP238. The test is described as above. Conditions: P. falciparum in erythrocytes, SYBR Green DNA, 72 h; series mostly up to 12.8 µM. The method in brief:
as §1

The subject of another test is CP262. The test is described as above. Conditions: P. falciparum in erythrocytes, SYBR Green DNA, 72 h; series mostly up to 12.8 µM. The method in brief:
as §1

The next test deals with CP269. The test is described as above. Conditions: P. falciparum in erythrocytes, SYBR Green DNA, 72 h; series mostly up to 12.8 µM. The essentials:
as §1

A further test concerns CP305. The test is described as above. Conditions: P. falciparum in erythrocytes, SYBR Green DNA, 72 h; series mostly up to 12.8 µM. The essentials:
as §1

A further test deals with CP315. The test is described as above. Conditions: P. falciparum in erythrocytes, SYBR Green DNA, 72 h; series mostly up to 12.8 µM. The essentials:
as §1

For a further test, the system named is CP325. Described as above. The conditions noted are these: P. falciparum in erythrocytes, SYBR Green DNA, 72 h; series mostly up to 12.8 µM. The essentials:
as §1

For the next test, the system named is CP329. The test is described as above. Conditions: P. falciparum in erythrocytes, SYBR Green DNA, 72 h; series mostly up to 12.8 µM. The essentials:
as §1

A further test deals with FAB9. The description is as above. Conditions: P. falciparum in erythrocytes, SYBR Green DNA, 72 h; series mostly up to 12.8 µM. The essentials: as §1
In a further test the test system is JCK. Described as above. The conditions noted are these: P. falciparum in erythrocytes, SYBR Green DNA, 72 h; series mostly up to 12.8 µM. The method in brief:
as §1

For the next test, the system named is PC15. The description is as above. The conditions noted are these: P. falciparum in erythrocytes, SYBR Green DNA, 72 h; series mostly up to 12.8 µM. The method in brief: as §1
Another test concerns PC49. Described as above. The conditions noted are these: P. falciparum in erythrocytes, SYBR Green DNA, 72 h; series mostly up to 12.8 µM. The essentials:
as §1

The subject of a further test is CP201. Described as above. Conditions: P. falciparum in erythrocytes, SYBR Green DNA, 72 h; series mostly up to 12.8 µM. The essentials: as §1
A further test relates to CP268. The test is described as above. The conditions noted are these: P. falciparum in erythrocytes, SYBR Green DNA, 72 h; series mostly up to 12.8 µM. The method in brief:
as §1

Test [4] can be described thus: Confirmation and Secondary Assay for Modulators of Hemoglobin Beta Chain Splicing at IVS2 705 locus (AID 930).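 Also: HeLa cells stably expressing the EGFP-705 splicing reporter; GFP fluorescence per well restored by corrected splicing of the IVS2-705 intron in EGFP; % of control where 0% means no effect.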 The conditions noted are these: HeLa EGFP-705 splicing reporter, GFP fluorescence, 48 h; series mostly up to 46.1 µM. The method in brief: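 HeLa EGFP-705 reporter; 500 cells/well, o/n 37C 5% CO2; cpd 2 d; 488 ex/500-520 em laser scan; total peak GFP intensity/well. Ref: 500 nM […] antisense PNA.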

Where [5] appears, read: measured here: cell count channel max response.
Where [6] appears, read: measured here: lipid channel max response.

Inconclusive results are not listed. Activity calls are given as the source filed them. Unless noted, calls follow the shape of the dose curve; as a rule, active = well fitted curve in the direction sought with a large enough effect; inconclusive = small, poorly fitted or top-dose-only effect, or another doubt; inactive = no such curve, though single readings can be large; an effect the other way counts as inactive or inconclusive.

Ubiquitin carboxyl-terminal hydrolase 1 (Homo sapiens), sequence (O94782 whole entry, looked up): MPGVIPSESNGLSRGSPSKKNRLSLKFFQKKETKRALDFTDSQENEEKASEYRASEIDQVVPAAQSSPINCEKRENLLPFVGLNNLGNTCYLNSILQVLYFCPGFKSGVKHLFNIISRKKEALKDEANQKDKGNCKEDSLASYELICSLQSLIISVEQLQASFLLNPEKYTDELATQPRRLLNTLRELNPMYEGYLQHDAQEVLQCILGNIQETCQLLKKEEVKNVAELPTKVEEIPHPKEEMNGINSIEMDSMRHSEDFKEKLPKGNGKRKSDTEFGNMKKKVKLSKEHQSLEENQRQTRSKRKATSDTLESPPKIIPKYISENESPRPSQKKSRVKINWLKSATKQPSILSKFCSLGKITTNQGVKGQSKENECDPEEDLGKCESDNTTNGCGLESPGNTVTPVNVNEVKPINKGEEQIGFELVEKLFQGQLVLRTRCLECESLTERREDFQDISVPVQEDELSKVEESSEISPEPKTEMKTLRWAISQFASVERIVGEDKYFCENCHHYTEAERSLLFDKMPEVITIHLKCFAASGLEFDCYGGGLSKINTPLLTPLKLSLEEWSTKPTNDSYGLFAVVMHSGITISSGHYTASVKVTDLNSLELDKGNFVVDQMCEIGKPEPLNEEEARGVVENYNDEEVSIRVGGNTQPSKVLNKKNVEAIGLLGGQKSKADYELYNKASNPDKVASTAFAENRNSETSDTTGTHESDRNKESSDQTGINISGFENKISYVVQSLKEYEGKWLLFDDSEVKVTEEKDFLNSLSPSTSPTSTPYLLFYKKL

On to `CO[C@@H]1CC[C@@]2(C)[C@@H](CC[C@@]3(C)[C@H]2CC=C2[C@H]4CC(C)(C)[C@H](O)[C@@H](OC(C)=O)[C@]4(CO)[C@H](O)C[C@]23C)[C@@]1(C)CO` (tested in a mixture with another compound), for which, in test [1] (at 25.7 µM (top of the series)), the activity change, negative = inhibition was 0.0322% (inactive). Besides, the max response in [1] (setting [5]) turned out to be 6.28%; in test [1] (setting [6]) it was 7.61%. The Potency entry in [2] was “inactive”.
On to `CCN(CC)[C@@H](C)CN1c2ccccc2Sc2ccccc21`, for which the activity change, negative = inhibition in test [1] (at 25.7 µM (top of the series)) was 0.633% (inactive). Also, the max response was -2.62% in test [1] (setting [5]) and -2.65% in test [1] (setting [6]). Moreover, the Potency result (in test [2]; with C2A; in the test with CP185; in the test on CP211; in the test with CP238; in the test on CP262) was “inactive” in each case. For the same compound, the Potency result in the test on CP269, in the test on CP305, with CP315, with CP325, in the test on CP329 and in the test on FAB9 was “inactive” each time. For the same compound, the Potency entry with JCK, with PC15 and in the test on PC49 was “inactive” in each case. For the same compound, the activity, negative = inhibition in test [3] (parasite line B) is -12.9% (inactive).
For `CN1CCC[C@@H](CC2c3ccccc3Sc3ccccc32)C1`, the activity change, negative = inhibition in test [1] (at 25.7 µM (top of the series)) is -5.3% (inactive). For the same compound, the max response was -0.662% in test [1] (setting [5]) and -6.24% in test [1] (setting [6]). Besides, the Potency entry (in test [2]; with C2A; with CP185; with CP211; in the test on CP238; with CP262) was “inactive” in each case. In addition, the Potency entry with CP269, in the test on CP315, in the test with CP325, in the test with CP329, in the test on FAB9 and in the test with PC49 was “inactive” throughout. Besides, the activity, negative = inhibition in test [3] (parasite line A) was -16.3% (inactive).
On to `CO[C@]1(NC(=O)[C@H](C(=O)O)c2ccc(O)cc2)C(=O)N2C(C(=O)O)=C(CSc3nnnn3C)CO[C@H]21`, for which the activity change, negative = inhibition in test [1] (at 25.7 µM (top of the series)) is -4% (inactive). For the same compound, the max response was -7.15% in [1] (setting [5]) and -8.95% in test [1] (setting [6]). In addition, the Potency entry (in test [2]; in the test on C2A; in the test with CP185; in the test with CP201; in the test on CP211; in the test with CP238) was “inactive” throughout. For the same compound, the Potency entry in the test with CP262, in the test with CP268, in the test on CP269, in the test on CP305, with CP325 and in the test with CP329 was “inactive” throughout. Besides, the Potency entry in the test with FAB9, in the test on JCK, in the test on PC15 and in the test on PC49 was “inactive” each time. For the same compound, the activity, negative = inhibition in test [3] (parasite line A) was 8.42% (inactive); in test [3] (parasite line B) it was 2.41% (inactive).
For `OCCOCCN1CCN([C@@H](c2ccccc2)c2ccc(Cl)cc2)CC1`, the activity change, negative = inhibition in [1] (at 25.7 µM (top of the series)) was -0.885% (inactive). For the same compound, the max response in test [1] (setting [5]) stood at 8.41%; in test [1] (setting [6]) it was 6.93%. Further, the Potency result in test [2] is “inactive”.
As to `COc1cc2ccc(=O)oc2c(O)c1O`, the Potency result in test [4] was “inactive”. In addition, the activity change, negative = inhibition in [1] (at 57.5 µM (top of the series)) was -4.51% (inactive). In addition, the max response amounted to 13.9% in test [1] (setting [5]) and 11.4% in [1] (setting [6]).
On to `CCO[C@H]1O[C@@H]([C@H](COCc2ccccc2)OCc2ccccc2)[C@@H](OCc2ccccc2)[C@H]1O`, for which, in test [1] (at 25.7 µM (top of the series)), the activity change, negative = inhibition is -6.14% (inactive). Further, the max response was -8.63% in test [1] (setting [5]) and -12.6% in test [1] (setting [6]). For the same compound, the activity, negative = inhibition in test [3] (parasite line B) is -27.6% (inactive). Also, the Potency entry in the test on C2A, in the test on CP185, with CP201, with CP211, with CP238 and in the test with CP262 was “inactive” each time. Besides, the Potency entry with CP268, in the test with CP269, with CP305, with CP315, in the test on CP325 and in the test with CP329 was “inactive” throughout. The Potency result with FAB9, in the test on JCK, in the test on PC15 and in the test on PC49 was “inactive” each time.
Consider `C=C(C)[C@H]1CC[C@]2(C(=O)O)CC[C@]3(C)[C@@H](CC[C@H]4[C@@]5(C)CC[C@@H](O)C(C)(C)[C@@H]5CC[C@@]43C)[C@H]12`, for which, in test [1] (at 25.7 µM (top of the series)), the activity change, negative = inhibition was -9.82% (inactive). For the same compound, the max response in test [1] (setting [5]) is -3%; in [1] (setting [6]), -17.2%. Further, the Potency entry in test [2] was “inactive”.
